The results in this text go back to paper PMC13083723 (Patterns, 2026).

The structures appear in SMILES notation. About 190 (3.5%) of roughly 5,400 compounds showed an effect of 50% or more. Only a selection was taken, and strong results are over-represented in it overall.

In this experiment the test system is Vero-E6. Description: primary screen, phospholipidosis by LipidTOX staining; higher = more effect of the substance. To be noted: 10 µM. An outline of the steps:
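Drug-induced phospholipidosis detected with HCS LipidTOX Red reagent in Vero-E6 cells. Compounds tested at 10 μM, with amiodarone (10 μM) as positive control and DMSO (0.1 v/v %) as vehicle.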
For `C[C@H](/C=C/[C@H](C)C(C)(C)O)[C@H]1CC[C@H]2/C(=C/C=C3C[C@@H](O)C[C@H](O)C3)CCC[C@]12C`, the result_ITMP is reported as -0.26%.

As to `CC(C(=O)O)c1ccc(C(=O)c2cccs2)cc1` (stereo not shown), the result_ITMP is recorded as -0.4%.

As to `COc1cc2c(Nc3ccc(Cl)c(Cl)c3F)ncnc2cc1OC[C@@H]1C[C@@H]2CN(C)C[C@@H]2C1`, the result_ITMP is 55.5%.

Consider `C=C1C(=O)O[C@H]2[C@H]1CC/C(C)=C/CC[C@@]1(C)O[C@@H]21` [R4A_0002204_002 / SPE_K34851558], for which the result_ITMP amounted to 16.6%.

On to `CCOc1cc2ncc(C#N)c(Nc3ccc(OCc4cccc(F)c4)c(Cl)c3)c2cc1NC(=O)/C=C/CN(C)C`, for which the result_ITMP is recorded as -0.47%.

Turning to `c1cc2c(cc1C1CCCCC1)c1c3n2CCNC3CCC1` (stereo not shown), the result_ITMP amounted to 84.2%.

As to `O=C([O-])c1ccccc1-c1c2cc(I)c(=O)c(I)c-2oc2c(I)c([O-])c(I)cc12`, the result_ITMP is given as 7.91%.

Take `COCCOc1ccc2c(c1)ncn2-c1ccc2cccc(N3CCC(N)CC3)c2n1`: the result_ITMP was found to be 62.5%.

In the case of `CC(=O)c1ccc2c(c1)N(CCCN1CCC(CCO)CC1)c1ccccc1S2`, the result_ITMP is 50.4%.

In the case of `C[C@]12CCC(=O)C=C1CC[C@@H]1[C@@H]2CC[C@@]2(C)[C@H]1CC[C@]2(O)C(=O)CO`, the result_ITMP was -5.73%.

Regarding `CN(CCOc1ccc(NS(C)(=O)=O)cc1)CCc1ccc(NS(C)(=O)=O)cc1`, the result_ITMP is reported as -1.68%.

As to `O=C([O-])CCCc1ccccc1`, the result_ITMP was 0.94%.

Regarding `O=C(O[C@H]1C[C@H]2CC[C@@H](C1)[N+]21CCCC1)C(O)(c1ccccc1)c1ccccc1`, the result_ITMP is on record as -3.78%.

Regarding `c1ccc(CNc2ncnc3nc[nH]c23)cc1`, the result_ITMP is reported as -8.79%.

For the compound `CN(C)CCNc1nc2cc(O)ccc2c2c1C(=O)c1ccccc1-2`, the result_ITMP worked out at 76.7%.

As for `CO[C@@]1(NC(=O)C(C(=O)[O-])c2ccc(O)cc2)C(=O)N2C(C(=O)[O-])=C(CSc3nnnn3C)CO[C@@H]21` (stereo partly shown), the result_ITMP was -4.09%.

Turning to `N/C(=N\Cc1ccccc1)NC(=O)c1nc(Cl)c(N)nc1N`, the result_ITMP is on record as 17.2%.

Consider `CC(=O)O[C@H]1CC[C@@]2(C)C(=CC[C@@H]3[C@@H]2CC[C@]2(C)C(c4cccnc4)=CC[C@@H]32)C1`, for which the result_ITMP was 2.09%.

Take `O=C([O-])c1nc(=O)[nH]c(=O)[nH]1`: the result_ITMP was -2.23%.

On to `CN(CCCN1c2ccccc2CCc2ccccc21)CC(=O)c1ccc(Cl)cc1`, for which the result_ITMP is given as 13.8%.

Regarding `C=C(c1ccccc1OCc1cccc(Cl)c1)n1ccnc1`, the result_ITMP is given as 2.27%.

For `O=P([O-])(O)C(Cl)(Cl)P(=O)([O-])O`, the result_ITMP worked out at -2.27%.

`OCCOCCN1CCN(C2=Nc3ccccc3Sc3ccccc32)CC1`: the result_ITMP is listed as 22.1%.

Consider `CCN(CC)CCCN(c1ccccc1)C1Cc2ccccc2C1`, for which the result_ITMP turned out to be 51.9%.

As to `O=c1c(-c2ccc(O)cc2)coc2c(O[C@@H]3O[C@H](CO)[C@@H](O)[C@H](O)[C@H]3O)c(O)ccc12`, the result_ITMP is -5.15%.

In the case of `COc1ccc2c(c1)CN(C)CC2c1ccc(Cl)c(Cl)c1` (stereo not shown), the result_ITMP is on record as 12.7%.

For `COc1cccc(CCc2ccccc2OCC(CN(C)C)OC(=O)CCC(=O)O)c1` (stereo not shown), the result_ITMP turned out to be 64.3%.

In the case of `CO[C@H]1CC[C@H](N(c2cc(C3=CCCCC3)sc2C(=O)[O-])C(=O)[C@H]2CC[C@H](C)CC2)CC1`, the result_ITMP is reported as -0.87%.

Consider `CNC(=O)[C@@H](c1ccccc1)N1CCc2cc(OC)c(OC)cc2[C@@H]1CCc1ccc(C(F)(F)F)cc1`, for which the result_ITMP is reported as 1.25%.

Consider `O=S(=O)([O-])c1ccc(O)cc1`, for which the result_ITMP is listed as -0.61%.

Take `O=S(=O)(OC[C@H]1O[C@@](COS(=O)(=O)[O][Al]([OH])[OH])(O[C@H]2O[C@H](COS(=O)(=O)[O][Al]([OH])[OH])[C@@H](OS(=O)(=O)[O][Al]([OH])[OH])[C@H](OS(=O)(=O)[O][Al]([OH])[OH])[C@H]2OS(=O)(=O)[O][Al]([OH])[OH])[C@@H](OS(=O)(=O)[O][Al]([OH])[OH])[C@@H]1OS(=O)(=O)[O][Al]([OH])[OH])[O][Al]([OH])[OH]`: the result_ITMP is 6.9%.

Consider `COc1c(C)c(C(=O)c2ccc(N)c(C(=O)[O-])c2)n2ccccc12`, for which the result_ITMP was found to be -3.94%.

Consider `CN(C)CCCCC(=O)Nc1ccc(NC(=S)NC(=O)c2ccc(C(C)(C)C)cc2)cc1`, for which the result_ITMP is listed as 147%.

`Cc1ncc(-c2csc(NC(=N)N)n2)[nH]1`: the result_ITMP is -2.01%.

As for `Cn1ncc(Cl)c1-c1cc(C(=O)N[C@H](CN)Cc2ccc(F)c(F)c2)oc1Cl`, the result_ITMP is listed as 82.6%.

For `CC(C)(C)[C@]1(O)C[C@@H]2OC(=O)C[C@@]23C(=O)O[C@@H]2OC(=O)[C@H](O)C213` (stereo partly shown), the result_ITMP is reported as -3.55%.

With `O=C(CCCN1CCC(O)(c2ccc(Cl)cc2)CC1)c1ccc(F)cc1`, the result_ITMP is 3.22%.

With `CCCN1C[C@@H](NS(=O)(=O)N(CC)CC)C[C@@H]2Cc3c(O)cccc3C[C@H]21`, the result_ITMP is 0.96%.

Regarding `O=C(Nc1ccccc1)Nc1ccc(-c2ccc(C(=O)[C@@H]3CCC[C@H]3C(=O)O)cc2)cc1` [R4A_0000400_001 / SPE_K81614372], the result_ITMP is listed as -1.59%.

For `CCS(=O)(=O)N1CCN(c2ccc(Nc3ncc(C(N)=O)c(NC4CC4)n3)cc2)CC1`, the result_ITMP is 1.28%.

Regarding `CC(C)(C)C(=O)OCOC(=O)C1N2C(=O)CC2S(=O)(=O)C1(C)C` (stereo not shown), the result_ITMP is given as 3.85%.

On to `OC[C@@H](O)C(O[C@@H]1O[C@H](CO)[C@H](O)[C@H](O)[C@H]1O)[C@H](O)[C@@H](O)CO` (stereo partly shown), for which the result_ITMP was -8.28%.

`C=CC(=O)Nc1cc2c(Nc3ccc(F)c(Cl)c3)ncnc2cc1C#CC(C)(C)N1CCN(C)CC1`: the result_ITMP was 36.6%.

As to `Cc1c(S(=O)(=O)[O-])oc2c1C(=O)C(=O)c1c-2ccc2c1CCCC2(C)C`, the result_ITMP stood at -1.56%.

In the case of `CN1C2CCC1CC(OC(c1ccccc1)c1ccc(Cl)cc1)C2` (stereo not shown), the result_ITMP is 98.3%.

Turning to `O=c1[nH]c2ccccc2c(=O)n1CCCN1CCN(c2ccccc2)CC1`, the result_ITMP was -3.31%.

Consider `Nc1ncnc2c1c(-c1cccc(OCc3ccccc3)c1)cn2C1CC(CN2CCCC2)C1` (stereo in doubt), for which the result_ITMP worked out at 41.5%.

In the case of `COc1cc(N)c(Cl)cc1C(=O)OCCN1CCCCC1`, the result_ITMP is -1.25%.

Turning to `CC1(C)CC[C@]2(C(=O)O)CC[C@]3(C)[C@H](C(=O)C=C4[C@@]5(C)C=C(C#N)C(=O)C(C)(C)[C@@H]5CC[C@]43C)[C@@H]2C1`, the result_ITMP is -1.94%.

Consider `C[C@]12CC[C@H](O)CC1=CCC1C2CC[C@]2(C)C(=O)CC[C@@H]12` (stereo partly shown), for which the result_ITMP is on record as 13.7%.

In the case of `CCN(CC)C(C)CN1c2ccccc2Sc2ccccc21` (stereo not shown), the result_ITMP is on record as 63.9%.

With `CCCCCN(C)CCC(O)(P(=O)([O-])O)P(=O)(O)O`, the result_ITMP is given as 3.23%.

Consider `COc1cc(C(=O)NCC2(N(C)C)CCCC2)cc(OC)c1OCc1ccccc1`, for which the result_ITMP was 25.4%.

Regarding `O=C1NNc2nc(CN3Cc4ccccc4C3)nc3cccc1c23`, the result_ITMP is 0.43%.

Take `Cn1cnc([N+](=O)[O-])c1Sc1[nH]cnc2ncnc1-2`: the result_ITMP is given as -1.78%.

In the case of `Cn1nccc1Nc1nccc(-c2ccn([C@H](CO)c3ccc(Cl)c(F)c3)c(=O)c2)n1` [R4A_0003897_001 / SPE_K86309810], the result_ITMP is -3.82%.

Consider `CCCC[C@@H](NC(=O)[C@@H](Cc1cn(C(=O)OC)c2ccccc12)NC(=O)[C@H](CC(C)(C)C)NC(=O)N1[C@H](C)CCC[C@@H]1C)C(=O)[O-]`, for which the result_ITMP is recorded as -3.76%.

As for `C[C@@H]1CCC[C@H](C)N1NC(=O)c1ccc(Cl)c(S(N)(=O)=O)c1`, the result_ITMP is given as 3.56%.

`c1ccc2c(Cc3c[nH]c4ccccc34)c[nH]c2c1`: the result_ITMP is given as -4.8%.

With `CCOC(=O)c1ccc(OCCC2CCN(c3ccc(C)nn3)CC2)cc1`, the result_ITMP is -2.25%.

As to `COc1cc(N2CCC(N3CCN(C)CC3)CC2)ccc1Nc1ncc(Cl)c(Nc2ccccc2P(C)(C)=O)n1`, the result_ITMP is given as -0.55%.

Regarding `CC(CN1c2ccccc2Sc2ccccc21)N(C)C` (stereo not shown), the result_ITMP is listed as 55.4%.

For the compound `C[C@@H](O[C@H]1OCCN(Cc2nn(P(=O)(O)O)c(=O)[nH]2)[C@H]1c1ccc(F)cc1)c1cc(C(F)(F)F)cc(C(F)(F)F)c1`, the result_ITMP is reported as 6.28%.

Consider `Clc1ccccc1CNC[C@H]1CC[C@H](CNCc2ccccc2Cl)CC1`, for which the result_ITMP was 111%.

On to `C[C@]12CCC(=O)C[C@@H]1CC[C@@H]1[C@@H]2CC[C@]2(C)C=CC[C@@H]12`, for which the result_ITMP is on record as -0.52%.

As to `O=S(=O)([O-])c1cc(I)c(O)c2ncccc12`, the result_ITMP is on record as -9.09%.

For `N=C(N)SCCc1ccc(OCc2ccc([N+](=O)[O-])cc2)cc1`, the result_ITMP amounted to 70%.

As to `C[C@H](NC(=O)CCc1nc2ccccc2c(=O)[nH]1)c1ccccc1` [R4A_0003503_001 / SPE_A63444178], the result_ITMP came to 0.66%.

Regarding `CC1(C)CC[C@]2(NC(=O)C(C)(F)F)CC[C@]3(C)C(C(=O)C=C4[C@@]5(C)C=C(C#N)C(=O)C(C)(C)[C@@H]5CC[C@]43C)C2C1` (stereo partly shown), the result_ITMP is listed as -22.1%.

`CC(C)(C)CCN1C[C@@H]2[C@@H](CNC(=O)c3cc(Cl)cc(Cl)c3)[C@@H]2C1`: the result_ITMP is on record as 20.6%.

On to `CC(=O)c1ccc2c(c1)N(CCCN1CCN(CCO)CC1)c1ccccc1S2`, for which the result_ITMP was 74.4%.

For `CC(COc1ccccc1Cc1ccccc1)N1CCCCC1` (stereo not shown), the result_ITMP came out at 72%.

Regarding `CC(=O)N[C@@H]1C[C@H](O)[C@@H](CO)O[C@H]1O[C@H]1[C@H](O)[C@@H](O)[C@H](O)O[C@@H]1C(=O)[O-]`, the result_ITMP is listed as -0.41%.

For `N=C(N)Nc1nc(CSCCN/C=N/S(=O)(=O)c2ccc(Br)cc2)cs1`, the result_ITMP is 0.59%.

In the case of `C[C@@]12C[C@@]3(O)O[C@@H](O1)[C@]1(COC(=O)c4ccccc4)[C@H]3C[C@@]12O[C@@H]1O[C@H](CO)[C@@H](O)[C@H](O)[C@H]1O`, the result_ITMP is listed as -5.49%.

As to `Clc1ccc2c(c1)C(N1CCNCC1)=Nc1ccccc1O2`, the result_ITMP was 70%.
